Data: PubChem BioAssay (NCATS)
Records with an inconclusive call do not appear. Activity calls are given as the source filed them. Calls come from the whole dose curve; as a rule, active = well fitted inhibition curve with a large enough effect; inconclusive = small, poorly fitted or top-dose-only effect; inactive = flat fitted curve, though single readings scatter.

Experiments:
Assay in all cases: qHTS profiling for inhibitors of Plasmodium falciparum proliferation (AID 504749); note: nearly all actives have a fitted effect of over 60% in size
Details in all cases: P. falciparum in erythrocytes, SYBR Green DNA, 72 h; series mostly up to 28.7 µM
CP203 = test system: CP203
Procedure, shortened: (§1)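 SYBR Green fluorescence (ex 485 nm, em 535 nm) reports parasite DNA after 72 h compound exposure of infected red cells at 0.3% parasitemia, 2.5% hematocrit; signal normalized to 0.29 uM artemisinin and vehicle wells.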

CP211 = test system: CP211
Procedure, shortened: as §1

CP215 = test system: CP215
Procedure, shortened: as §1

CP217 = test system: CP217
Procedure, shortened: as §1

CP237 = test system: CP237
Procedure, shortened: as §1

CP238 = test system: CP238
Procedure, shortened: as §1

CP247 = test system: CP247
Procedure, shortened: as §1

CP250 = test system: CP250
Procedure, shortened: as §1

CP252 = test system: CP252
Procedure, shortened: as §1

CP256 = test system: CP256
Procedure, shortened: as §1

Measured: Potency
Potency is the fitted concentration of half-maximal effect.

COc1ccc(/C=N/NC(=O)c2ccncc2)cc1OC
inactive: all assays above

O=C(Nc1ncc([N+](=O)[O-])s1)c1cccs1
inactive: all assays above

Cc1ccc(S(=O)(=O)NC(=O)NC2CCCC2)cc1
inactive: all assays above

CCOC(=O)[C@H](CCc1ccccc1)N[C@@H](C)C(=O)N1[C@H](C(=O)O)C[C@H]2CCCC[C@@H]21
inactive: all assays above

NC(N)=NCc1cccc(I)c1
inactive: all assays above

COc1ccc(-c2cc(C(F)F)nn2-c2ccc(S(N)(=O)=O)cc2)cc1F
inactive: all assays above

CC(=O)Nc1ccc(OCC(O)CNC(C)C)cc1 (centres undefined)
inactive: all assays above

Cc1c[nH]c2ccccc12
inactive: all assays above

C/C=C/C=N/NC(=O)c1ccncc1
inactive: all assays above

COc1cc(C)nc(-n2nc(C)cc2OC)n1
inactive: all assays above

CC(=O)Nc1ccc(S(=O)(=O)Nc2ccc([N+](=O)[O-])cc2)cc1
inactive: all assays above

CCN(CC)CCNc1ccc(CO)c2sc3ccccc3c(=O)c12
active: CP203 4.26 µM | CP211 4.26 µM | CP215 4.26 µM | CP217 2.82 µM | CP237 0.891 µM | CP238 1 µM | CP247 0.891 µM | CP250 1 µM | CP252 0.562 µM | CP256 1.78 µM

CC(=O)N[C@@H](CCC(=O)O)C(=O)O
inactive: all assays above

CCOc1ccccc1C(N)=O
inactive: all assays above

CCN1/C(=C/C=C/c2sc3ccccc3[n+]2CC)Sc2ccccc21
active: CP203 0.675 µM | CP211 0.379 µM | CP215 0.675 µM | CP217 0.178 µM | CP237 0.158 µM | CP238 0.126 µM | CP247 0.251 µM | CP250 0.178 µM | CP252 0.141 µM | CP256 0.1 µM

c1ccc(-c2nc[nH]c2-c2ccccc2)cc1
inactive: all assays above

CC(C)Cc1ccc(CC(=O)O)cc1
inactive: all assays above

CCCN(CCC)S(=O)(=O)c1ccc(C(=O)O)cc1
inactive: all assays above

C#C[C@]1(O)CC[C@H]2[C@@H]3CCC4=Cc5oncc5C[C@]4(C)[C@H]3CC[C@@]21C
inactive: all assays above

CCOC(=O)c1ccc(N)cc1
inactive: all assays above

COc1cc(NS(=O)(=O)c2ccc(N)cc2)ncn1
inactive: all assays above

O=C(O)CCNC(=O)c1ccccc1
inactive: all assays above

O=C(NCCc1c[nH]c2ccccc12)c1cccnc1
inactive: all assays above

CC(=O)Nc1ncc([N+](=O)[O-])s1
inactive: all assays above

CCCCC(CC)COC(=O)/C=C/c1ccc(OC)cc1 (centres undefined)
inactive: all assays above

CCCCCCCCOc1ccc(C(=O)c2ccccc2)c(O)c1
inactive: all assays above

OCc1ccccn1
inactive: all assays above

Cn1c(=O)c2[nH]c(Br)nc2n(C)c1=O
inactive: all assays above

CCCCNC(=O)NS(=O)(=O)c1ccc(N)cc1
inactive: all assays above

C#C[C@]1(O)CC[C@H]2[C@@H]3CCC4=CC(=O)CC[C@@H]4[C@H]3CC[C@@]21CC
active: CP237 6.31 µM
inactive: all other assays above

NS(=O)(=O)Cc1noc2ccccc12
inactive: all assays above

CCc1ccc(C(=O)C(C)CN2CCCCC2)cc1 (centres undefined)
inactive: all assays above

C=C[C@@]1(C)CC(=O)[C@]2(O)[C@@]3(C)[C@@H](O)CCC(C)(C)[C@@H]3[C@H](O)[C@H](OC(C)=O)[C@@]2(C)O1
inactive: all assays above

O=c1[nH]c(=O)n([C@H]2C[C@H](O)[C@@H](CO)O2)cc1F
inactive: all assays above

O=C1C(O)=C(O)C(=O)C(O)=C1O
inactive: all assays above

COc1cc(C(=O)NCc2ccc(OCCN(C)C)cc2)cc(OC)c1OC
inactive: all assays above

N#CCC(=O)NN
not listed: CP215
inactive: all other assays above

CC[C@H](c1ccc(O)cc1)[C@@H](CC)c1ccc(O)cc1
not listed: CP211
inactive: all other assays above

COc1ccc2c(c1)c1c3n2CCN(C)C3=NCC1
not listed: CP237
inactive: all other assays above

Cc1cccc(C)c1NC(=O)CN1CCCCCC1
not listed: CP237
inactive: all other assays above

Oc1c(Cl)cc(Cl)c(Cl)c1Cc1c(O)c(Cl)cc(Cl)c1Cl
active: CP203 7.57 µM | CP211 12 µM | CP215 7.57 µM | CP217 8.91 µM | CP237 11.2 µM | CP238 10 µM | CP247 8.91 µM | CP252 8.91 µM
inactive: CP256

O=C1C(=O)c2ccccc2C(O)=C1C1CCC(c2ccc(Cl)cc2)CC1 (centres undefined)
active: CP203 0.0064 µM | CP211 0.0057 µM | CP217 0.0014 µM | CP237 0.0011 µM | CP238 0.005 µM | CP247 0.0022 µM | CP250 0.0028 µM | CP252 0.0032 µM | CP256 0.0016 µM

CC(C)Nc1cccnc1N1CCN(C(=O)c2cc3cc(NS(C)(=O)=O)ccc3[nH]2)CC1
not listed: CP247
inactive: all other assays above

COc1cc([C@H]2Oc3cc([C@H]4Oc5cc(O)cc(O)c5C(=O)[C@@H]4O)ccc3O[C@@H]2CO)ccc1O
not listed: CP247
inactive: all other assays above

Cc1cc(NS(=O)(=O)c2ccc(N)cc2)nc(C)n1
not listed: CP211
inactive: all other assays above

Cc1cc(CC(=O)O)c(C)n1-c1ccc(Cl)cc1
not listed: CP217 | CP237 | CP252
inactive: all other assays above

CCCc1ncc(C[n+]2ccccc2C)c(N)n1
not listed: CP215
inactive: all other assays above

Cc1cccc(C)c1NC(=O)CN1CCCC1
not listed: CP237 | CP250
inactive: all other assays above

CC(C)=CCOc1ccc(/C=C/C(=O)c2ccc(OCC=C(C)C)cc2OCC(=O)O)cc1
not listed: CP215
inactive: all other assays above

CCCCCCCCCCCCOCCOCCOCCOCCOCCOCCOCCOCCOCCO
inactive: CP203 | CP211 | CP215 | CP237

CC(C)[N+](C)(C)CC(O)COc1cccc2ccccc12 (centres undefined)
inactive: CP203 | CP217 | CP238 | CP247 | CP252

CCCN(CCc1cccs1)[C@H]1CCc2c(O)cccc2C1
active: CP203 6.75 µM | CP211 10.7 µM | CP215 15.1 µM | CP217 11.2 µM | CP237 3.16 µM | CP238 10 µM | CP247 8.91 µM | CP252 11.2 µM

CC(C)NCC(O)c1ccc2ccccc2c1 (centres undefined)
active: CP203 12 µM | CP215 10.7 µM | CP217 8.91 µM | CP237 4.47 µM | CP238 10 µM | CP247 7.94 µM | CP252 11.2 µM

O=C1C(CCS(=O)c2ccccc2)C(=O)N(c2ccccc2)N1c1ccccc1 (centres undefined)
not listed: CP215
inactive: all other assays above

CN1CCN(c2cc3c(cc2F)c(=O)c(C(=O)O)cn3-c2ccc(F)cc2)CC1
not listed: CP215 | CP237
inactive: all other assays above

CC(=O)NC(=O)c1ccccc1O
not listed: CP211
inactive: all other assays above

Cc1nc(-c2ccc(Cl)cc2)oc1COC(C)(C)C(=O)O
not listed: CP247
inactive: all other assays above

OC(C#CCN1CCCC1)(c1ccccc1)c1ccccc1
active: CP203 15.1 µM | CP237 5.01 µM

O=C(CCN1CCN2CCCC2C1)N1c2ccccc2Sc2ccc(Cl)cc21 (centres undefined)
inactive: CP203 | CP211 | CP250

COc1cc(C(=O)N2CCCCCCC2)cc(OC)c1OC
not listed: CP250
inactive: all other assays above

C[N+]1(CC2COC(c3ccccc3)(C3CCCCC3)O2)CCCCC1 (centres undefined)
active: CP203 4.78 µM | CP211 4.78 µM | CP215 5.36 µM | CP217 8.91 µM | CP237 7.08 µM | CP238 7.08 µM | CP252 10 µM | CP256 10 µM

COc1ccc(C(=O)c2ccccc2O)c(O)c1
inactive: CP203 | CP211 | CP238 | CP247 | CP250 | CP256

CCOc1ccc(NC(C)=O)cc1
not listed: CP215
inactive: all other assays above

C/C=C/c1ccc(O)c(OC)c1
not listed: CP215
inactive: all other assays above

N/C(=N\N=C\c1ccc(Cl)cc1)N/N=C/c1ccc(Cl)cc1
active: CP217 8.91 µM | CP237 10 µM | CP256 10 µM
inactive: CP203 | CP211 | CP215

OCCOCCN1CCN(C2=Nc3ccccc3Sc3ccccc32)CC1
not listed: CP237
inactive: all other assays above

NC(=S)N/N=C/c1cccnc1
not listed: CP247
inactive: all other assays above

CCCCc1cc2ccccc2c(OCCN(C)C)n1
not listed: CP215 | CP237
inactive: all other assays above

COc1ccc(C(=O)c2ccccc2)c(O)c1
not listed: CP250
inactive: all other assays above

CCCCCCCC/C=C\CCCCCCCCN
inactive: all assays above

COc1ccc(CCN(C)CCCN2CCc3cc(OC)c(OC)cc3CC2=O)cc1OC
not listed: CP237 | CP247 | CP256
inactive: all other assays above

CCc1oc2ccccc2c1C(=O)c1cc(Br)c(O)c(Br)c1
not listed: CP215
inactive: all other assays above

NC(=O)C1(N2CCCCC2)CCN(CCCC(=O)c2ccc(F)cc2)CC1
not listed: CP237 | CP247
inactive: all other assays above

CC(=O)OCC(=O)[C@H]1CC[C@H]2[C@@H]3CCC4=CC(=O)CC[C@]4(C)[C@H]3CC[C@]12C
not listed: CP215 | CP237
inactive: all other assays above

CC(C)(C)CC(C)(C)c1ccc(O)c(-n2nc3ccccc3n2)c1
active: CP247 11.2 µM
inactive: CP203 | CP211 | CP215

COc1ccc(CN(CCN(C)C)c2ncccn2)cc1
active: CP237 7.08 µM
not listed: CP203
inactive: all other assays above

COc1cc(C(=S)N2CCOCC2)ccc1O
not listed: CP203
inactive: all other assays above
